According to PubChem BioAssay AID518 (Sanford-Burnham Center for Chemical Genomics, 2006):
The campaign covered roughly 64,000 compounds. About 55 (0.09%) were called active. How the calls were made is not given here. A selection follows.

Each molecule was assayed against Alkaline phosphatase, tissue-nonspecific isozyme (Homo sapiens) (UniProt P05186) (assay: human TNAP enzyme inhibitors, biochemical, luminescent (AID 518;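 further: plate controls were vehicle for no effect and reference inhibitor for full effect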)). Settings: purified TNAP enzyme, luminescent substrate readout; at 20 µM; stronger effect = higher value.
Chain of Alkaline phosphatase, tissue-nonspecific isozyme (Homo sapiens) (P05186 whole entry, looked up): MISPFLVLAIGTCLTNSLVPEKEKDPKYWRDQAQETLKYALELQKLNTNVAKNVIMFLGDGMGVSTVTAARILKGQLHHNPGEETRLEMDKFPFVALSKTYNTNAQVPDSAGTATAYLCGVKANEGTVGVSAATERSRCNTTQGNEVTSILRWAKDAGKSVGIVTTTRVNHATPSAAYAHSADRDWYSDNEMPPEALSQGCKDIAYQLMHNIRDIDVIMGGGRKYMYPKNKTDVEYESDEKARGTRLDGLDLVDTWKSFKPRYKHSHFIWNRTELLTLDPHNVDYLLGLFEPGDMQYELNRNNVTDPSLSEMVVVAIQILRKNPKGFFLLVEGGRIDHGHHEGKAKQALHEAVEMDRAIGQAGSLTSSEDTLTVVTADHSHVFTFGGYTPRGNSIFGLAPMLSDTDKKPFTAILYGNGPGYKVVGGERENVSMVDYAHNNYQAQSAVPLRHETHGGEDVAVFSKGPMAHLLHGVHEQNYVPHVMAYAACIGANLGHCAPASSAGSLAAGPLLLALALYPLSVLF

inhibition, inactive:
CCN1C(=O)OC2(CCCCC2)C1(C)O (stereo not drawn) 13%
O=C(NCCN1CCOCC1)c1cc2ccccc2o1 9.4%
Cc1cc2c(c(Sc3ccccc3)n1)C(=O)OC2 7.5%
O=C(N1CCOCC1)N1CCN(CC(O)COc2ccc3ccccc3c2)CC1 (stereo not drawn) 16.3%
Cn1c2ccccc2c2nnc(SCN3C(=O)c4ccccc4C3=O)nc21 8.4%
Cc1cc(C(=O)OCC(=O)Nc2nc(-c3ccccc3)cs2)c(C)o1 1.4%
O=c1c2ccccc2nc2n1CCCS2 4.5%
COc1cc2[nH]c3c(N4CCN(c5ccc(Cl)cc5)CC4)ncnc3c2cc1OC 5.3%
O=C(CCC(=O)c1ccc(F)cc1)OC1CCOC1=O (stereo not drawn) 6.6%
COc1ccccc1N1CCN(C(=O)CSc2ccc3c(C)cc(C)nc3n2)CC1 10.2%
Oc1ccccc1Oc1ncc(Br)c(N2CCOCC2)n1 -1.3%
C/C(N)=C(/C#N)C(=O)CSc1ncnc2ccccc12 5.5%
COc1ccccc1-c1nc(SCC(=O)O)n[nH]1 4.7%
Cc1nc2sc(C(c3cccc(F)c3)N3CCCC(C)C3)c(O)n2n1 (stereo not drawn) 5.8%
COc1ccc(OC)c2c1CCC2=O 8.1%
CN(CCCNC(=O)C1CCC(=O)N1Cc1ccc(F)cc1)c1ccccc1 (stereo not drawn) 1.1%
Cc1cc(C(=O)NCCN2CCN(c3cccc(Cl)c3)CC2)n(-c2ccccc2)n1 10.8%
CCc1c(C)[nH]c2ccc(C)cc2c1=O 7.8%
CCCCn1c(NCCN(C)C)nc2c1c(=O)[nH]c(=O)n2C -1%
O=C(CSc1oc(-c2ccccc2)nc1S(=O)(=O)c1ccc(F)cc1)NCC1CCCO1 (stereo not drawn) 1.7%
O=C(COc1ccc(S(=O)(=O)N2CCOCC2)cc1)Nc1ccc2c(c1)OCCO2 -6.1%
C=CCN1C(=O)C(O)(CC(=O)c2ccccc2)c2ccccc21 (stereo not drawn) 7.7%
CN(C)c1oc(-c2ccc(OCc3ccc(Cl)cc3)cc2)nc1C#N 5.2%
O=C(c1ccc(CNS(=O)(=O)c2cccc(C(F)(F)F)c2)cc1)N1CCOCC1 19.5%
CCn1cnc2sc(C(=O)N3CCN(Cc4ccc5c(c4)OCO5)CC3)c(C)c2c1=O 0.3%
c1ccc(N2CCN(C3CCSC3)CC2)cc1 (stereo not drawn) 13.5%
COCCNc1ncnc2nc[nH]c12 8.7%
CCOCCCNC(=O)C(c1ccc(C)cc1)N1CCOCC1 (stereo not drawn) -1%
CS(=O)(=O)N(CC(=O)NCc1ccc2c(c1)OCO2)c1ccc(Cl)cc1 6.8%
CCOc1ccc(CNc2ccc3c(c2)ncn3C)cc1 16.9%
Cc1nccn1CCC(=O)O 5.3%
CCc1ccccc1N1C(=O)C2CC(C)=C(C)CC2C1=O (stereo not drawn) 5.3%
Cc1cc(C(=O)NC(C)c2ccncc2)cs1 (stereo not drawn) 3.5%
Cc1ccc(S(=O)(=O)Cn2nnnc2C(c2ccc(F)cc2)N2CCCCC2)cc1 (stereo not drawn) 3.5%
CCCCCC(=O)N1CCN(CCN=CC2=C(O)CC(c3ccco3)CC2=O)CC1 (stereo not drawn) 8%
O=C(NCCN1CCOCC1)C1CCN(c2nc3ccccc3o2)CC1 7.3%
CCCc1ccc(S(=O)(=O)NCCc2ccncc2)cc1 10.5%
CCc1ccc2[nH]c(=O)c(C(c3nnnn3CC3CCCO3)N3CCCc4ccccc43)cc2c1 (stereo not drawn) 19.5%
COc1cc(C2C3CN(C)CC=C3C(C#N)=C(N)C2(C#N)C#N)ccc1OC(C)C (stereo not drawn) -0.1%
CC1c2nc3ccccc3n2C(CC(=O)NCc2ccccn2)C(=O)N1Cc1ccccc1 (stereo not drawn) 12.3%
Cc1onc(-c2c(F)cccc2Cl)c1C(=O)Nc1cccc2nsnc12 13.1%
COc1cc(C)nc(OCCNC(=O)COc2ccc(Cl)cc2Cl)n1 13.3%
COc1ccc(CNS(=O)(=O)c2ccc(C3CNC(=O)C3)cc2)cc1 (stereo not drawn) 8.2%
O=C(CSc1nnc2scc(-c3ccccc3)n12)N1CCCc2ccccc21 5.3%
C=CCOc1ccccc1C1C2=C(CC(C)(C)CC2=O)Nc2c1c(=O)n(C)c(=O)n2C (stereo not drawn) 4.4%
COC(=O)N(C)CCCC1(C)C(=O)N(C)c2ccc(O)cc21 (stereo not drawn) 8.6%
c1ccc(CSc2nncn2-c2ccccn2)cc1 17.8%
Cc1ccnc(NS(=O)(=O)c2cccs2)c1 14.5%
CCCc1noc2c1C(c1ccoc1)C(C#N)=C(N)N2 (stereo not drawn) 15.5%
CCN(CC)CCCN1C(=O)C(=O)/C(=C(/O)c2ccc3c(c2)OCCO3)C1c1ccc(C)o1 (stereo not drawn) 6.3%
c1ccc(CCc2nn3c(Cn4cnc5ccccc54)nnc3s2)cc1 10.8%
CCn1c2ccccc2c2nnc(SCC(=O)c3ccccc3)nc21 14.3%
CC(C)(CNS(=O)(=O)c1ccc(F)cc1)CNS(=O)(=O)c1ccc(F)cc1 10.8%
COc1ccc(CN(Cc2cc3cc4c(cc3[nH]c2=O)OCO4)C(=O)NC2CCCCC2)cc1 6.8%
O=C(NCc1ccco1)C(c1ccco1)N(CCc1ccccc1)C(=O)Cn1nnc2ccccc21 (stereo not drawn) 12.6%
Cc1ccc(N2C(=O)C3C(C2=O)C(C(=O)c2ccc(Cl)cc2)N2CCCC32)cc1 (stereo not drawn) 12%
CCOC(=O)c1cccnc1SCC(=O)N(C)c1ccccc1 -1.1%
O=C(Nc1c(Cl)cc(Cl)cc1C(=O)NCC1CCCO1)c1ccco1 (stereo not drawn) 5.4%
COC(=O)c1nc(NC(=O)C(C)C)n[nH]1 5.3%
COc1ccc2c(=O)c3c(=O)n(Cc4ccco4)c(-c4ccc(C)cc4)nc3oc2c1 9.7%
Cc1ccc(OCCn2c(=O)cnc3ccccc32)cc1 3.3%
CC1CCN(S(=O)(=O)c2cccc(C(=O)Nc3ccccn3)c2)CC1 24.3%
CCN1C(=O)C(Cc2nc3ccccc3c(=O)n2C)c2ccccc21 (stereo not drawn) 10.6%
COCc1[nH]nc2c1C(c1ccc(OC)c(OC)c1)C(C#N)=C(N)O2 (stereo not drawn) 7.1%
COCc1[nH]nc2c1C(c1ccc(OC)cc1)C(C#N)=C(N)O2 (stereo not drawn) 16.1%
COc1ccccc1C1C2C(=O)N(c3ccccc3)C(=O)C2ON1c1ccccc1 (stereo not drawn) -0.2%
O=c1[nH]c(-c2ccccc2O)nc2c1CCCC2 8.8%
Cc1ccc(NC(=O)c2cc(-c3ccco3)on2)cc1 8.1%
O=C(CN1CCC(n2nnc3cc(F)ccc32)CC1)Nc1ccccc1N1CCOCC1 6.7%
COc1ccc(S(=O)(=O)Nc2cc(Cl)ccc2OC)cc1 14.2%
O=c1cc(-c2ccccc2)nc2nc(COc3ccccc3)[nH]n12 1.9%
O=C(NCc1ccccc1)c1cc(=O)nc2sc(-c3ccccc3)nn12 9.8%
CCn1c(CNC(=O)c2cccs2)nnc1SCC(=O)NCCc1ccccc1 14%
C=CCN1C(=O)CS/C1=N/c1nccs1 8.1%
O=C1c2ccccc2C(=O)N1c1n[nH]c(CCc2ccccc2)n1 22.8%
O=C1C2C3C=CC(C3)C2C(=O)N1c1n[nH]c(CCc2ccccc2)n1 (stereo not drawn) 36.8%
Cc1ccc(NC(=O)Cn2cnc3c(=O)n(C)c(=O)n(C)c32)c(C)c1 3.9%
CN(C)c1[nH]c(=O)c(C#N)c2c1CCN2Cc1ccccc1 11.1%
CCOc1ccc(C2C(C#N)=C(N)Oc3nc[nH]c(=O)c32)cc1OC (stereo not drawn) 4.4%
O=C(CC(Nc1ccccc1)C(=O)O)c1ccccc1 (stereo not drawn) 15.2%
CCOc1ccc(OCC)c(NS(=O)(=O)c2ccc3c(c2)n(C)c(=O)c(=O)n3C)c1 0.5%
CCOc1ccc(CC(=O)Nc2c(C(N)=O)oc3ccccc23)cc1OCC 5.9%
CCN(CC)C(=O)c1c[nH]c2ccc(S(=O)(=O)Nc3cc(C)cc(C)c3)cc2c1=O 5.8%
CS(=O)(=O)N(CC(=O)NC1CCCCC1)c1cccc(Cl)c1 6.8%
COc1cccc(C(=O)Nc2ccccc2N2CCCC2)c1 9.9%
O=C(Cn1cc2c(n1)CCCCC2)NCc1ccccc1 9.1%
Cc1ccc(NC2CC(=O)N(c3ccc(N4CCCCC4)cc3)C2=O)cc1 (stereo not drawn) 6.6%
COc1ccc(CC(=O)Nc2cccc(-c3nnc(-c4ccccc4)o3)c2)cc1OC 6.4%
O=C(Nc1ccccc1)NC1(C(=O)NCc2ccc3c(c2)OCO3)CCCCC1 -0.2%
COc1cc(C2c3c(oc4c(C)cc(C)cc4c3=O)C(=O)N2Cc2cccnc2)cc(OC)c1OC (stereo not drawn) 4.1%
Cc1ccc(-c2nc(CS(=O)CC(=O)NCc3ccccn3)c(C)o2)cc1 (stereo not drawn) -7.5%
CN(C)/C=N/c1nc2ccc3c(c2s1)CCCC3 12.3%
COc1ccc(N2CCN(CC(=O)Nc3cc4c(cc3C(C)=O)OCO4)CC2)cc1 3.8%
CSc1ccccc1C(=O)NCc1ccc2c(c1)OCO2 7.3%
O=C(Nc1ccccc1)N(C1=NCCCCS1)c1ccccc1 8.3%
C=C(C)Cn1c(SCC(=O)O)nnc1-c1ccc(C(C)(C)C)cc1 10.6%
Nc1c(S(=O)(=O)c2cccc(Cl)c2)c2nc3ccccc3nc2n1/N=C/c1ccc(O)c(O)c1 11.3%
CSC1=C(C#N)C(c2cccs2)CC(=O)N1C (stereo not drawn) 10.5%
